Assay results as given in PubChem BioAssay (Tox21).
Several values for one entry are separate records, joined by “and”; a condition that tells them apart may be missing. Equal values may be shown once. Inconclusive results are not listed. Entries that show only a call come without a potency. Some structures have more than one record in an assay (separate samples or runs), and their calls can disagree. Activity calls are given as the source filed them. Unless noted, calls follow the shape of the dose curve; as a rule, active = well fitted curve in the direction sought with a large enough effect in the repeat runs; inconclusive = weak or mixed curves; inactive = no such curve, though single readings can be large; an effect the other way counts as inactive or inconclusive.

Tests used:
[1] = qHTS assay for small molecule agonists of the p53 signaling pathway (AID 651631; calls by dose curve; also: nearly all actives have a fitted effect of over 15% in size)
Procedure, shortened: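 Fluorescence intensity from cleaved LiveBLAzer B/G substrate (2 h, room temperature) served as the signal. Beforehand, HCT-116 reporter cells bearing p53 response elements were treated 16 h at 37 °C with DMSO-dissolved compounds.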

[2] = qHTS assay for small molecules that induce genotoxicity in human embryonic kidney cells expressing luciferase-tagged ATAD5 (AID 651632); also: nearly all actives have a fitted effect of over 15% in size
Procedure, shortened: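 Genotoxicity read-out via ATAD5-luciferase: HEK293T cells, 16 hr compound incubation at 37C, Amplite detection.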

[3] = qHTS assay for small molecule agonists of the p53 signaling pathway - cell viability (AID 651633; calls by dose curve; also: nearly all actives have a fitted effect of over 30% in size; also: potency is read from the fitted curve at half-maximal effect)
Procedure, shortened: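 p53RE-bla cells were treated with compound for 16 hours at 37 C. Cytotoxicity was then measured as CellTiter-Glo luminescence after 30 min at room temperature.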

[4] = qHTS assay for small molecules that induce genotoxicity in human embryonic kidney cells expressing luciferase-tagged ATAD5 - cell viability (AID 651634; calls by dose curve; also: nearly all actives have a fitted effect of over 25% in size)
Procedure, shortened: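 Live-cell protease activity (CellTiter-Fluor, fluorescence) indicates viability. HEK293T cells with luciferase-tagged ATAD5; 15.5 hr compound treatment at 37C.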

[5] = qHTS assay for small molecule disruptors of the mitochondrial membrane potential - cell viability (AID 720634; calls by dose curve; also: nearly all actives have a fitted effect of over 20% in size; also: potency is read from the fitted curve at half-maximal effect)
Procedure, shortened: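 Human hepatoma HepG2 cells were treated for 1 hr with test chemicals, then given m-MPI dye and CellTiter-Glo. Cell viability reflects luminescence proportional to cellular ATP.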

[6] = qHTS assay for small molecule disruptors of the mitochondrial membrane potential (AID 720635); also: potency is read from the fitted curve at half-maximal effect
Procedure, shortened: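 HepG2 cells exposed to compound 1 hr at 37C, then Mito-MPS dye 30 min. Ratio read of aggregate (540/590 nm) versus monomer (490/535 nm) fluorescence.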

[7] = qHTS assay to test for compound auto fluorescence at 590 nm (red) in HepG2 cells (AID 720674)
Procedure, shortened: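 Seeding: 2,000 HepG2 cells/well, MEM/10% FBS, overnight 37 C. Dosing: compound vs DMSO. Incubation: 1 hr, 37 C, 5% CO2. Read: fluorescence 540 ex/590 em, Rose Bengal sodium as red reference.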

[8] = qHTS assay to test for compound auto fluorescence at 535 nm (green) in HepG2 cells (AID 720675)
[9] = qHTS assay to test for compound auto fluorescence at 460 nm (blue) in HEK293 cells (AID 720678)
Procedure, shortened: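 Measured: blue fluorescence (Ex 405/Em 460 nm) of compound-treated HEK293 cells, incubated overnight at 37C with 5% CO2 and scaled to triamterene equivalents.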

[10] = qHTS assay to test for compound auto fluorescence at 590 nm (red) in HEK293 cells (AID 720679)
Procedure, shortened: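 Using HEK293 cells at 2,000 per well, the screen added 23 nL of each compound after cell attachment and incubated overnight (37C, 5% CO2). The plate reader then captured red-label fluorescence, Ex/Em 540/590nm.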

[11] = qHTS assay to test for compound auto fluorescence at 535 nm (green) in HEK293 cells (AID 720680)
[12] = qHTS assay to test for compound auto fluorescence at 460 nm (blue) in HEK293 cell free culture (AID 720681)
Procedure, shortened: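 Compounds were added to cell-free DMEM with 10% FBS and fluorescence read directly. The blue channel used 405 nm excitation and 460 nm emission, with triamterene as the reference fluorophore.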

[13] = qHTS assay to test for compound auto fluorescence at 535 nm (green) in HEK293 cell free culture (AID 720682)
Procedure, shortened: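 Intrinsic compound fluorescence is measured in culture medium containing 10% FBS, with excitation at 485 nm and detection at 535 nm, referenced to fluorescein.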

[14] = qHTS assay to test for compound auto fluorescence at 590 nm (red) in HEK293 cell free culture (AID 720683)
Procedure, shortened: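 Cell-free wells of DMEM with 10% FBS received compound, and intrinsic fluorescence was read at excitation/emission 540/590 nm. Values expressed as equivalence to Rose Bengal sodium.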

[15] = qHTS assay to test for compound auto fluorescence at 590 nm (red) in HepG2 cell free culture (AID 720684)
Procedure, shortened: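 Compound was pinned into wells holding MEM with 10% FBS and no cells, and red fluorescence was read at Ex/Em 540/590 nm. Signal is expressed as auto fluorescence equivalency relative to Rose Bengal sodium.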

[16] = qHTS assay to test for compound auto fluorescence at 460 nm (blue) in HepG2 cell free culture (AID 720685)
Procedure, shortened: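 Compound (23 nL) or DMSO pinned into cell-free MEM with 10% FBS; blue fluorescence read at 405/460 nm excitation/emission, expressed as auto-fluorescence equivalency to triamterene.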

[17] = qHTS assay to test for compound auto fluorescence at 535 nm (green) in HepG2 cell free culture (AID 720686)
[18] = qHTS assay to test for compound auto fluorescence at 460 nm (blue) in HepG2 cells (AID 720687)
Procedure, shortened: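 HepG2 cells in MEM with 10% FBS, attached overnight at 37 C, were exposed to compound or DMSO for 1 hr at 37 C, 5% CO2. Blue fluorescence was read at 405/460 nm, with triamterene as reference fluorophore.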

[19] = target: Glucocorticoid receptor (Homo sapiens) (UniProt P04150); assay: qHTS assay to identify small molecule agonists of the glucocorticoid receptor (GR) signaling pathway (AID 720691; active = well fitted activation curve with a large enough effect in the signal ratio in the repeat runs, not every such curve was filed as active; the % refers to the signal ratio)
Procedure, shortened: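 Beta-lactamase reporter activity, read as fluorescence intensity, was measured in GR-bla HeLa cells exposed to compounds for 18 h at 37 C and then loaded with LiveBLAzer B/G FRET substrate for 2 h at room temperature.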

[20] = qHTS assay to identify small molecule antagonists of the glucocorticoid receptor (GR) signaling pathway - cell viability counter screen (AID 720693); also: nearly all actives have a fitted effect of over 55% in size

Glucocorticoid receptor (Homo sapiens), sequence (P04150 whole entry, looked up): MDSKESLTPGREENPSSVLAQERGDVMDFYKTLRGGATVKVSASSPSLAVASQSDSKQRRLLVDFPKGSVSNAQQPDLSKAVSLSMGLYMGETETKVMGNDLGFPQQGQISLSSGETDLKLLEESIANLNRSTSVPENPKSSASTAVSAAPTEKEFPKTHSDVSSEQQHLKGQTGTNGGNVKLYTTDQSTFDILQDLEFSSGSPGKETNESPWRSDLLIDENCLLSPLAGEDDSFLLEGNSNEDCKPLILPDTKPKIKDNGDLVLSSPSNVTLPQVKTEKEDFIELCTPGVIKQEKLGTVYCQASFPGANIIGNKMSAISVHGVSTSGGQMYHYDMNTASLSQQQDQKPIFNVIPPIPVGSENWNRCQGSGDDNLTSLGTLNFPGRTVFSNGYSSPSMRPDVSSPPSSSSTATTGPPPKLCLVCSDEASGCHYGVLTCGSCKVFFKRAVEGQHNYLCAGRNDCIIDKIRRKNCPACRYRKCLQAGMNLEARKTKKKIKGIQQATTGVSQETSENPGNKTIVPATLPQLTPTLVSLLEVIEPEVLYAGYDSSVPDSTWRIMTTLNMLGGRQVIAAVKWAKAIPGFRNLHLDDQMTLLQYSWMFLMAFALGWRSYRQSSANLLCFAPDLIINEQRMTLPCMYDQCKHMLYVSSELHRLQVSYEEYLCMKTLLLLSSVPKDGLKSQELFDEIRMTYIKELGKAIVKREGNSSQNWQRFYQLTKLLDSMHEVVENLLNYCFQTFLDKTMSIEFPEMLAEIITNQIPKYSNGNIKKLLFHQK

Row | SMILES | Potency [1] | outcome [2] | Potency [3] | Potency [4] | Potency [5] | Potency [6] | outcome [7] | outcome [8] | outcome [9] | outcome [10] | outcome [11] | outcome [12] | outcome [13] | outcome [14] | outcome [15] | outcome [16] | outcome [17] | outcome [18] | outcome [19] | Potency [20]
1 | O=[N+]([O-])c1ccccc1O | inactive | inactive | inactive | inactive | inactive | inactive | inactive | inactive | inactive | inactive | inactive | inactive | inactive | inactive | inactive | inactive | inactive | inactive | inactive | inactive
2 | O=C(O)CC(O)(CC(=O)O)C(=O)O | inactive | inactive | inactive | inactive | inactive | inactive | inactive | inactive | inactive | inactive | inactive | inactive | inactive | inactive | inactive | inactive | inactive | inactive | – | inactive
3 | O=C(O)C(Cl)(Cl)Cl | inactive | inactive | inactive | inactive | inactive | inactive | inactive | inactive | inactive | inactive | inactive | inactive | inactive | – | inactive | inactive | inactive | inactive | – | inactive
4 | CCCC[n+]1cccc(C)c1 | inactive | inactive | inactive | inactive | inactive | inactive | inactive | inactive | inactive | inactive | inactive | inactive | inactive | inactive | inactive | inactive | inactive | inactive | inactive | inactive
5 | CCCCCCCCCCCCCCCCn1cc[n+](C)c1 | inactive | inactive | 27.9 µM (active) and 69.2 µM (active) and 30.7 µM (active) | – | – | 17.6 µM (active) and inactive and 17.4 µM (active) | inactive | inactive | inactive | inactive | inactive | inactive | inactive | – | inactive | inactive | inactive | inactive | inactive | –
6 | CCOP(=S)(OCC)Oc1ccc2c(C)c(Cl)c(=O)oc2c1 | inactive | – | inactive | inactive | inactive and 24.3 µM (active) | 19.5 µM (active) and 61.1 µM (active) | inactive | inactive | inactive | inactive | inactive | inactive | inactive | inactive | inactive | inactive | inactive | inactive | inactive | inactive
7 | N#CS | inactive | – | inactive | inactive | inactive | inactive | inactive | inactive | inactive | inactive | inactive | inactive | inactive | – | inactive | inactive | inactive | inactive | inactive | inactive
8 | O=C(O)COc1ccc(Cl)cc1Cl | inactive | – | inactive | inactive | inactive | inactive | inactive | inactive | inactive | inactive | inactive | inactive | inactive | – | inactive | inactive | inactive | inactive | inactive | inactive
9 | COc1ccc(N)cc1 | inactive | inactive | inactive | inactive | inactive | inactive | inactive | inactive | inactive | inactive | inactive | inactive | inactive | – | inactive | inactive | inactive | inactive | inactive | inactive
10 | Nc1ccc(-c2ccc(N)cc2)cc1 | inactive | inactive | inactive | inactive | inactive | – | inactive | inactive | inactive | inactive | inactive | inactive | inactive | inactive | inactive | inactive | inactive | inactive | inactive | inactive
11 | CCC(=O)C(CC(C)N(C)C)(c1ccccc1)c1ccccc1 (centres undefined) | inactive | inactive | inactive | inactive | inactive | inactive | inactive | inactive | inactive | inactive | inactive | inactive | inactive | – | inactive | inactive | inactive | inactive | inactive | inactive
12 | Nc1ccc(Cl)cc1 | – | inactive | inactive | inactive | inactive | inactive | inactive | inactive | inactive | inactive | inactive | inactive | inactive | inactive | inactive | inactive | inactive | inactive | inactive | inactive
13 | Cc1cc(Cl)ccc1OCC(=O)O | inactive | inactive | inactive | inactive | inactive | inactive | inactive | inactive | inactive | inactive | inactive | inactive | inactive | inactive | inactive | inactive | inactive | inactive | inactive | inactive
